Values joined by “and” are separate entries in the source; they are usually repeats but may differ in a detail not shown here. Equal entries are not always repeated. Inconclusive results are not listed. The source holds several records for some structures; these can differ, active in one and inactive in another. Active and inactive are the calls of the source. Rule for the calls, unless noted: active = hit-call score of the fitted dose curve at least 0.9, where 1 is the maximum; inactive = score below 0.9. Peptide text beside a SMILES is read from it.
Legend:
[1] = BSK_BT_PBMCCytotoxicity: PBMC Cytotoxicity Assessment in the BioMAP Diversity Plus: BT Assay (AID 2284225); conditions: primary human B cells with PBMC;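 note: PBMC viability measured by Alamar Blue dye reduction fluorescence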
Summary of the method: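 PBMC (75,000/well) pretreated with compound 1 h, then activated with SEB and TSST-1 (20 ng/mL each final), incubated 90 h; Alamar Blue added 6 h, fluorescence read at 546/580 nm. Fitted relative to DMSO.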

[2] = read-out: Secreted IgG (sIgG), gene 3500; experiment: BSK_BT_sIgG: BioMAP Diversity Plus: BT Assay for Secreted IgG (sIgG) Biomarker Activity (AID 2284226); conditions: primary human B cells with PBMC
Summary of the method: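 Read-out: ELISA for secreted IgG after 24 h of chemical exposure in a B cell plus PBMC co-culture. Values reflect upward-direction fitting against DMSO negative controls.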

[3] = BSK_BT_Bcell_Proliferation: Viability Assessment in the BioMAP Diversity Plus: BT Assay for B cell Proliferation (AID 2284227); conditions: primary human B cells with PBMC
Summary of the method: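 Using a human primary B cell–PBMC co-culture, the assay measures total protein by sulforhodamine B absorbance as a gauge of proliferation after 72 h. Analysis followed the positive fitting direction with DMSO as baseline.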

[4] = read-out: Interleukin 6 (IL6), IL6 (gene 3569); experiment: BSK_BT_xIL6: BioMAP Diversity Plus: BT Assay for Interleukin 6 (IL6) Biomarker Activity (AID 2284228); conditions: primary human B cells with PBMC
Summary of the method: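 Human B cell/PBMC co-culture; secreted IL-6 quantified by Luminex xMAP 24 h after chemical dosing, fitted relative to DMSO. Parallel PBMC viability by Alamar Blue after 1 h pretreatment, 20 ng/mL SEB and TSST-1, 90 h incubation.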

[5] = read-out: Interleukin 17A (IL17A), IL17A (gene 3605); experiment: BSK_BT_xIL17A: BioMAP Diversity Plus: BT Assay for Interleukin 17A (IL17A) Biomarker Activity (AID 2284229); conditions: primary human B cells with PBMC
Summary of the method: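 Co-culture of human B cells and PBMC, dosed for 24 h in 96-well format. Secreted IL-17A measured with Luminex xMAP; gain-direction fitting against DMSO as baseline.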

[6] = read-out: Tumor necrosis factor (Homo sapiens) (UniProt P01375); experiment: BSK_BT_xTNFa: BioMAP Diversity Plus: BT Assay for Tumor necrosis factor alpha (TNF-alpha) Biomarker Activity (AID 2284230); conditions: primary human B cells with PBMC
Summary of the method: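 Endpoint derived in the positive direction versus DMSO vehicle. Cells: B cells together with PBMC, exposed 24 h before TNF-alpha in the medium was read on the Luminex xMAP platform.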

[7] = read-out: Vascular cell adhesion molecule 1 (VCAM1), VCAM1 (gene 7412); experiment: BSK_MyoF_VCAM1: BioMAP Diversity Plus: MyoF Assay for Vascular cell adhesion molecule 1 (VCAM1) Biomarker Activity (AID 2284231); conditions: primary human lung fibroblasts
Summary of the method: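 Primary human lung fibroblasts (BioMAP MyoF system) dosed with chemical, VCAM-1 measured by ELISA 24 hours later. Fitted in the positive direction against DMSO; parallel SRB staining assessed cytotoxicity.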

[8] = read-out: Collagen I, COL1A1 (gene 1277); experiment: BSK_MyoF_CollagenI: BioMAP Diversity Plus: MyoF Assay for Collagen I Biomarker Activity (AID 2284238); conditions: primary human lung fibroblasts
Summary of the method: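 Primary human lung fibroblasts (MyoF system) treated 24 h; Collagen I quantified by ELISA and fitted in positive direction against DMSO. Parallel SRB total-protein staining assessed overt cytotoxicity.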

[9] = CCTE_Mundy_HCI_Cortical_NOG_NeuriteLength: CCTE's Neurite Outgrowth Assay in rat cortical cells for Neurite Length, Mundy Lab (AID 2284213)
Summary of the method: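 Neurite length was read by high-content imaging of βIII-tubulin-labelled neurites in rat primary cortical cultures. Activity was fitted relative to DMSO.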

[10] = CCTE_Mundy_HCI_Cortical_Synap_Neur_Matur_NeuriteLength: CCTE's Synaptogenesis and Neurite Maturation Assay in rat cortical cells for Neurite Length, Mundy Lab (AID 2284214)
Summary of the method: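 Rat cortical neurons, AraC at DIV 5; compound + media change DIV 7, end DIV 12 (288.33 h). Fix, MAP2/synaptophysin/Hoechst immunostain, automated HCI of neurite length vs DMSO.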

[11] = CCTE_Mundy_HCI_Cortical_Synap_Neur_Matur_NeuriteSpotCountPerNeuron: CCTE's Synaptogenesis and Neurite Maturation Assay in rat cortical cells for Neurite Spot Count per Neuron Count, Mundy Lab (AID 2284215)
Summary of the method: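 Rat primary cortical cultures given AraC at DIV 5, dosed from DIV 7 to DIV 12 with media change. Fixed, stained for MAP2, synaptophysin and Hoechst; neurite-associated synaptophysin puncta per neuron quantified by high-content imaging versus DMSO.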

[12] = CCTE_Mundy_HCI_Cortical_Synap_Neur_Matur_SynapseCount: CCTE's Synaptogenesis and Neurite Maturation Assay in rat cortical cells for Synapse Count, Mundy Lab (AID 2284218)
Summary of the method: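 Primary rat cortical culture; AraC DIV 5 to arrest glia; compound + media change DIV 7; terminated DIV 12. PFA/Hoechst fix, anti-MAP2 + anti-synaptophysin immunostain; HCI synapse count/neuron; DMSO = baseline.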

[13] = CCTE_Mundy_HCI_Cortical_Synap_Neur_Matur_NeuriteCount: CCTE's Synaptogenesis and Neurite Maturation Assay in rat cortical cells for Neurite Count, Mundy Lab (AID 2284222);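 note: exposure from day 7 to day 12 in vitro with readout at day 12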
Summary of the method: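 In this multiplexed morphology readout, rat primary cortical neurons are fixed at DIV 12 following dosing at DIV 7 and stained for MAP2, synaptophysin and nuclei. High-content image analysis yields neurite count.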

[14] = CCTE_Mundy_HCI_Cortical_Synap_Neur_Matur_CellBodySpotCount: CCTE's Synaptogenesis and Neurite Maturation Assay in rat cortical cells for Cell Body Spot Count, Mundy Lab (AID 2284223)
Summary of the method: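 Primary rat cortical cultures, AraC added at DIV 5; dosed DIV 7 through DIV 12 […]. Fixed, stained for MAP2 and synaptophysin with Hoechst; cell body-associated synaptophysin puncta per neuron counted by high-content imaging, loss vs DMSO.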

[15] = UKN2_HCS_IMR90_cell_viability: Viability Assessment in the University of Konstanz (UKN) Leist Lab Neural Crest Cell Migration Assay in human induced IMR90 Pluripotent Stem Cells (UKN2) (AID 2284233);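 note: viability of neural crest cells differentiated from IMR90 iPSC measured by calcein-AM fluorescence imaging; cells exposed to compound for 24 h after a 24 h migration phase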
Summary of the method: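 Human IMR90-derived neural crest cells were allowed to migrate for 24 h into a cell-free zone, then exposed to test chemicals for 24 h. Calcein-AM and Hoechst staining with high-content imaging gave viability, analysed against DMSO baseline.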

[16] = CCTE_Mundy_HCI_Cortical_NOG_NeuronCount: CCTE's Neurite Outgrowth Assay in rat cortical cells for Neuron Count, Mundy Lab (AID 2284236; active = hit-call score of the fitted dose curve at least 0.9, where 1 is the maximum;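 note: neurons counted by imaging betaIII-tubulin and Hoechst stained cortical cells; cells exposed to compound for about 48 hours before fixation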)
Summary of the method: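 Read-out: neuron number by high-content imaging of betaIII-tubulin (Alexa Fluor-488) and Hoechst-labelled rat primary cortical cells.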

[17] = CCTE_Mundy_HCI_Cortical_NOG_BPCount: CCTE's Neurite Outgrowth Assay in rat cortical cells for Branch Point Count, Mundy Lab (AID 2284237)
Summary of the method: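 Measured 50.33 h after dosing, this morphology endpoint uses rat primary cortical cultures labelled for betaIII-tubulin. Branch points are quantified by high-content imaging, with DMSO as negative control and baseline.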

[18] = TAMU_PeakParms_SingleDonor1434_Chronotropy: Texas A&M University (TAMU) 1.5-hr Human Induced Pluripotent Stem Cell (iPSC)-derived Cardiomyocytes Calcium (Ca+2) Flux Assay for Cardiotoxicity: Chronotropy (changes in peak frequency) (AID 2284217); conditions: actives raise or lower the signal
Summary of the method: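 Using fluorescent Ca2+ flux, average beats per second are measured in human iPSC-derived cardiomyocytes treated 90 min (0.5% DMSO vehicle, 0.2–100 uM). Non-beating data points are removed; activity is modeled in both directions relative to DMSO controls.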

[19] = CCTE_Mundy_HCI_hNP1_Pro_ResponderAvgInten: CCTE's Proliferation Assay in human neuroprogenitor cells, Mundy Lab (AID 2284224; active = hit-call score of the fitted dose curve at least 0.9, where 1 is the maximum;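 note: human neural progenitor cells hNP1 derived from WA09 embryonic stem cells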)
Summary of the method: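 Proliferation was scored as BrdU labelling intensity in human neural progenitors derived from WA09 embryonic cells, measured 26.25 hours after chemical dosing. Activity was fitted relative to DMSO.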

[20] = TAMU_HCS_1.5hr_SingleDonor1434_Cytotoxicity: Cytotoxicity Assessment using High-content Screening (HCS) Fluorescent Imaging for the Texas A&M University (TAMU) 1.5-hr Human Induced Pluripotent Stem Cell (iPSC)-derived Cardiotoxicity Assay (AID 2284234; active = hit-call score of the fitted dose curve at least 0.9, where 1 is the maximum)
Summary of the method: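 Human iPSC-derived cardiomyocytes dosed at 0.2, 1, 10, 100 uM final (0.5% DMSO) for 90 min at 37 C. Hoechst 33342-stained nuclei counted by 10x high-content imaging; POD is EC10, a 10% drop in total cell count versus DMSO.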

Measured: AC50

Tumor necrosis factor (Homo sapiens), sequence (P01375 whole entry, looked up): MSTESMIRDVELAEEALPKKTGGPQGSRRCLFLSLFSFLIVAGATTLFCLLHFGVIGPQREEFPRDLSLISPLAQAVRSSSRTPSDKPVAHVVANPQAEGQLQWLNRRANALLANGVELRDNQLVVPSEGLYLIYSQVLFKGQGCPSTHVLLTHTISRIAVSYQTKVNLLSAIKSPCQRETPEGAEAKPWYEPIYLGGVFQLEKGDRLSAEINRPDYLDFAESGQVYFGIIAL

CCCCCCCCC(CO)CCCCCC (configuration not stated)
inactive: [1] | [3] | [5] | [6] | [7] | [8]
active: [2] 33.7 µM | [4] 30.2 µM

CCCCCCCCCCCC(C)=O
inactive: [1] | [2] | [3] | [4] | [5] | [6] | [7] | [8]

Oc1ccc(/C=C/c2cc(O)cc(O)c2)cc1
active: [2] 6.86 µM | [3] 24.5 µM | [4] 35.4 µM | [5] 20 µM | [6] 25.7 µM
inactive: [1] | [7] | [8]

CC=C(C)C(C)=O
inactive: [1] | [2] | [3] | [4] | [5] | [6] | [7] | [8]

O=C(Oc1ccccc1)c1ccccc1C(=O)Oc1ccccc1
active: [1] 20 µM | [3] 26.2 µM | [7] 20 µM
inactive: [2] | [4] | [5] | [6] | [8]

CCCCC1C(=O)N(c2ccccc2)N(c2ccccc2)C1=O
inactive: [1] | [2] | [3] | [4] | [5] | [6] | [7] | [8]

COc1ccc(C(=O)/C(Br)=C\C(=O)O)cc1
inactive: [8]
active: [1] 27.6 µM and 25.4 µM | [2] 6.83 µM and 8.75 µM | [3] 25.4 µM and 18.6 µM | [4] 20 µM | [5] 24.3 µM and 25.6 µM | [6] 31.3 µM and 29.5 µM | [7] 25.5 µM and 10.5 µM

O=C1CCCCCCCCCCC1
inactive: [1] | [2] | [3] | [4] | [5] | [6] | [7] | [8]

CCCCNS(=O)(=O)c1ccccc1
inactive: [9] | [10] | [11] | [12] | [13] | [14] | [15] | [16] | [17]

CCC1(C)C(=O)N(Cl)C(=O)N1Cl (configuration not stated)
inactive: [1] | [2] | [3] | [4] | [5] | [6] | [7] | [8]

CC(C)[N+](C)(CCOC(=O)C1c2ccccc2Oc2ccccc21)C(C)C
inactive: [1] | [2] | [3] | [4] | [5] | [6] | [7] | [8]

COc1ccc(C(=O)c2ccccc2)c(O)c1
inactive: [1] | [2] | [3] | [4] | [5] | [6] | [7] | [8]

CCOC(=O)C1=NOC(c2ccccc2)(c2ccccc2)C1
active: [2] 20 µM | [4] 6.05 µM
inactive: [1] | [3] | [5] | [6] | [7] | [8]

Oc1c(Cl)cc(Cl)c(Cl)c1Cl
inactive: [1] | [3] | [4] | [5] | [6]
active: [2] 33.5 µM | [7] 11.6 µM | [8] 20 µM

Cc1c(C(=O)c2c[nH]n(C)c2=O)ccc(S(C)(=O)=O)c1C1=NOCC1
inactive: [9] | [10] | [11] | [12] | [13] | [14] | [17]

CCN1CN(CC)CN(CC)C1
inactive: [1] | [2] | [3] | [4] | [5] | [6] | [7] | [8]

CC/C=C\C/C=C\C/C=C\CCCCCCCC(=O)OC
active: [1] 17.4 µM | [2] 5.15 µM | [3] 21.6 µM | [4] 13.5 µM | [5] 12 µM | [6] 27.8 µM | [7] 11.1 µM | [8] 9.7 µM

C=CC(=O)NCOCCCC
inactive: [1] | [2] | [3] | [4] | [5] | [6] | [7] | [8]

COC(=O)[C@H](Cc1ccccc1)NC(=O)[C@@H](N)CC(=O)O (H-Asp-Phe-OMe)
inactive: [9] | [10] | [11] | [18] | [12] | [13] | [14] | [19] | [20] | [16] | [17]

c1ccc2c(c1)[nH]c1ccccc12
inactive: [1] | [2] | [3] | [4] | [5] | [6] | [7] | [8]

CCc1cccc(C)c1N(C(=O)CS(=O)(=O)O)C(C)COC (configuration not stated)
inactive: [1] | [2] | [3] | [4] | [5] | [6] | [7] | [8]

CCNc1nc(NC(C)(C)C)nc(OC)n1
active: [2] 13.9 µM
inactive: [1] | [3] | [4] | [5] | [6] | [7] | [8]

Cc1noc(NS(=O)(=O)c2ccc(N)cc2)c1C
inactive: [9] | [10] | [11] | [12] | [13] | [14] | [17]

O=C(O)C(F)(F)C(F)(F)C(F)(F)C(F)(F)C(=O)O
active: [6] 2.64 µM
inactive: [19] | [1] | [2] | [3] | [4] | [5] | [6] | [7] | [8]

CCOC(=O)C1=NN(c2ccc(Cl)cc2Cl)C(C)(C(=O)OCC)C1 (configuration not stated)
inactive: [1] | [3] | [4] | [5] | [6] | [7] | [8]
active: [2] 20 µM

CC(c1cc(C(C)(C)C)cc(C(C)(C)C)c1O)c1cc(C(C)(C)C)cc(C(C)(C)C)c1O
inactive: [7] | [8]
active: [1] 30.2 µM | [2] 5.95 µM | [3] 28.1 µM | [4] 32.3 µM | [5] 17.2 µM | [6] 26.5 µM

— PubChem BioAssay (EPA / NIEHS)
